Experimental data as given in ChEMBL document CHEMBL1961873, “Compounds: GSK PKIS; Assays: Nanosyn kinase panel” (2012).

These compounds were tested against T1, cGMP-dependent protein kinase 2 (Homo sapiens) (UniProt Q13237). Conditions: at 0.1 µM.
T1 sequence (whole entry): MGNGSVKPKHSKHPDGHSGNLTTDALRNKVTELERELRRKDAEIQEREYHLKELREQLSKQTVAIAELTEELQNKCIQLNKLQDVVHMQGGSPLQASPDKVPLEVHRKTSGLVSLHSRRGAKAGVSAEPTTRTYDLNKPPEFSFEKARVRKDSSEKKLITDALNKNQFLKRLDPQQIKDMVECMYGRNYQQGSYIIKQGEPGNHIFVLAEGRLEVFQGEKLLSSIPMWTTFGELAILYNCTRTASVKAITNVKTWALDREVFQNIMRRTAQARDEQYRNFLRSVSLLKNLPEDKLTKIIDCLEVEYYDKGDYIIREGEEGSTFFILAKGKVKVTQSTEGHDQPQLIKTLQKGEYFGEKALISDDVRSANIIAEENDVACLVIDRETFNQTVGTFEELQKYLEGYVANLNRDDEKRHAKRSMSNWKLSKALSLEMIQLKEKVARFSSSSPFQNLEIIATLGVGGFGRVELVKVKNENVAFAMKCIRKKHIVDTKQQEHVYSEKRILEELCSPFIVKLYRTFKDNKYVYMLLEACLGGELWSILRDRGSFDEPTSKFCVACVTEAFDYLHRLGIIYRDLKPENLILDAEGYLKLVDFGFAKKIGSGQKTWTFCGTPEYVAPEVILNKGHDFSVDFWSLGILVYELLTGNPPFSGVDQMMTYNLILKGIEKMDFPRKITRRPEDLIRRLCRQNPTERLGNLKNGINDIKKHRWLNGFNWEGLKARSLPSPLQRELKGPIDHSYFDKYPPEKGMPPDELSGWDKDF
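Note: reported figure is a mean inhibition value against PRKG2.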

Compound	inhibition
c1ccc(COc2ccc(Nc3ncnc4ccc(-c5ccco5)cc34)cc2)cc1	0.02%
COC(=O)Nc1nc2ccc(S(=O)(=O)c3ccc(NC(=O)Nc4cc(C(F)(F)F)ccc4F)cc3)cc2[nH]1	2.34%
CN(C)CCOc1ccc(-c2nc(-c3ccncc3)c(-c3ccc4c(c3)CC/C4=N\O)[nH]2)cc1	2.69%
CS(=O)(=O)CCNCc1ccc(-c2ccc3ncnc(Nc4ccc(OCc5ccccc5)c(C(F)(F)F)c4)c3c2)o1	1.82%
COc1cc2ncn(-c3cc(OCc4ccccc4C(F)(F)F)c(C(=O)N(C)C)s3)c2cc1OC	-0.41%
CC(C)COC(=O)c1ccc2c(c1)/C(=C/Nc1ccc(S(N)(=O)=O)cc1)C(=O)N2	11%
CCc1nn2ncccc2c1-c1ccnc(NC2CC2)n1	0.96%
CN1CCC(n2cnc(-c3ccc(F)cc3)c2-c2ccnc(Nc3ccccc3)n2)CC1	0.99%
FC(F)(F)c1cccc(-c2nn3ncccc3c2-c2ccnc(Nc3ccc4c(c3)OCCO4)n2)c1	0.46%
COc1ccc2[nH]c3c4[nH]c5ccc(OC)cc5c4c4c(c3c2c1)C(=O)NC4=O	69.5%
CNC(=O)c1cccc(C#Cc2cncnc2Nc2ccc(OCc3cccc(F)c3)c(Cl)c2)c1	0.38%
COc1cc(N2CCN(C(C)C)CC2)ccc1Nc1nc(Nc2ccc(F)cc2C(N)=O)c2cc[nH]c2n1	6%
Fc1ccc(-c2cc(-c3c[nH]nc3-c3ccccn3)ccn2)cc1	1.37%
COc1cc2c(cc1Nc1nc(Nc3ccsc3C(N)=O)c3cc[nH]c3n1)N(C(=O)CN(C)C)CCC2(C)C	4.41%
